Test results from PubChem BioAssay (NCI).
This is part of a sample that, as a whole, favours compounds with a hit. Of some 83,000 tested, about 20% had one in any assay.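 Negative percent growth values reflect cell death: -40 means 40% of the cells present at the start died, and -100 means all died.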 Activity calls are given as the source filed them. Rule for the calls: active = growth percent below 10; inactive = the rest.

How the values were obtained:
Assay in all cases: NCI-60 one-dose screen, 48 h (100 = growth as untreated, 0 = no growth, -100 = all killed)
Conditions in all cases: 10 µM unless noted
SR leukemia = system: SR leukemia
RPMI-8226 leukemia = system: RPMI-8226 leukemia
OVCAR-8 ovarian = system: OVCAR-8 ovarian
OVCAR-5 ovarian = system: OVCAR-5 ovarian
OVCAR-4 ovarian = system: OVCAR-4 ovarian
SK-OV-3 ovarian = system: SK-OV-3 ovarian
IGROV1 ovarian = system: IGROV1 ovarian
OVCAR-3 ovarian = system: OVCAR-3 ovarian
HS 578T breast = system: HS 578T breast
NCI/ADR-RES ovarian = system: NCI/ADR-RES ovarian

Measured: growth

CC1(C)CC[C@]2(CO)CC[C@]3(C)[C@](O)([C@H](O)C[C@@H]4[C@@]5(C)CCCNC(C)(C)[C@@H]5CC[C@]43C)[C@@H]2C1
active: SR leukemia 3.98%
inactive: RPMI-8226 leukemia 74.4% | OVCAR-8 ovarian 101% | OVCAR-5 ovarian 106% | OVCAR-4 ovarian 96.2% | SK-OV-3 ovarian 98.2% | IGROV1 ovarian 102% | OVCAR-3 ovarian 101% | HS 578T breast 98.9% | NCI/ADR-RES ovarian 100%

CC1(C)CC(=O)C2=C(C1)C(c1ccc(Cl)cc1)n1ncc(C#N)c1N2 (stereo not given)
inactive: SR leukemia 109% | RPMI-8226 leukemia 96% | OVCAR-8 ovarian 97% | OVCAR-5 ovarian 103% | OVCAR-4 ovarian 96.3% | SK-OV-3 ovarian 82.8% | IGROV1 ovarian 85.7% | OVCAR-3 ovarian 113% | HS 578T breast 98.1% | NCI/ADR-RES ovarian 106%

COc1cccc(-c2cn3nc(-c4cn(C)c5ccccc45)sc3n2)c1
inactive: SR leukemia 24.9% | RPMI-8226 leukemia 97% | OVCAR-8 ovarian 101% | OVCAR-5 ovarian 91.4% | OVCAR-4 ovarian 93.6% | SK-OV-3 ovarian 93.6% | IGROV1 ovarian 92.8% | OVCAR-3 ovarian 99.2% | HS 578T breast 85.7% | NCI/ADR-RES ovarian 94.3%

Cc1ccc(C)c2c1sc1nc(N3CCOCC3)c(C#N)c(=O)n12
inactive: SR leukemia 63.5% | RPMI-8226 leukemia 76.5% | OVCAR-8 ovarian 110% | OVCAR-5 ovarian 95.8% | OVCAR-4 ovarian 76.8% | SK-OV-3 ovarian 99.4% | IGROV1 ovarian 55.9% | OVCAR-3 ovarian 89.9% | HS 578T breast 76.4% | NCI/ADR-RES ovarian 92.2%

COc1ccc(-c2nc3c(c(-c4ccc(Cl)cc4)nn3-c3ccccc3)c(-c3ccccc3)c2C#N)cc1
inactive: SR leukemia 114% | RPMI-8226 leukemia 106% | OVCAR-8 ovarian 100% | OVCAR-5 ovarian 103% | OVCAR-4 ovarian 116% | SK-OV-3 ovarian 122% | IGROV1 ovarian 111% | OVCAR-3 ovarian 111% | HS 578T breast 114% | NCI/ADR-RES ovarian 108%

CCN1C(=O)N(c2ccccc2)C2NC(=S)N(/N=C/C=C/c3ccccc3OC)C21 (stereo not given)
inactive: SR leukemia 17.4% | RPMI-8226 leukemia 14.7% | OVCAR-5 ovarian 27.8% | OVCAR-4 ovarian 45.5% | SK-OV-3 ovarian 31.6% | HS 578T breast 20.2%
active: OVCAR-8 ovarian 9.48% | IGROV1 ovarian 3.96% | OVCAR-3 ovarian 4.35% | NCI/ADR-RES ovarian 6.95%

O=C1Nc2ccc(Cl)cc2/C1=C/c1ccc[nH]1
inactive: SR leukemia 50.4% | RPMI-8226 leukemia 101% | OVCAR-8 ovarian 102% | OVCAR-5 ovarian 83.7% | OVCAR-4 ovarian 44.3% | SK-OV-3 ovarian 117% | IGROV1 ovarian 58.2% | OVCAR-3 ovarian 90.5% | HS 578T breast 114% | NCI/ADR-RES ovarian 112%

Cc1cc2oc(/C=C/c3ccccc3)cc(=O)c2c(C)c1Cl
inactive: SR leukemia 78.3% | RPMI-8226 leukemia 94% | OVCAR-8 ovarian 100% | OVCAR-5 ovarian 104% | OVCAR-4 ovarian 99% | SK-OV-3 ovarian 96.3% | IGROV1 ovarian 109% | OVCAR-3 ovarian 108% | HS 578T breast 119% | NCI/ADR-RES ovarian 97.8%

Oc1c(CN2CCC(N3CCOCC3)CC2)cc(Cc2cc(CN3CCC(N4CCOCC4)CC3)c(O)c3ncccc23)c2cccnc12
inactive: SR leukemia 20% | RPMI-8226 leukemia 34.8% | OVCAR-8 ovarian 19.6% | OVCAR-5 ovarian 47.3% | OVCAR-4 ovarian 15.4% | IGROV1 ovarian 25% | OVCAR-3 ovarian 19.6% | HS 578T breast 58.9% | NCI/ADR-RES ovarian 40.7%
active: SK-OV-3 ovarian 0.924%

C=C1C(=O)O[C@H]2[C@H]1CC/C(COC(=O)/C=C\C(=O)NCc1ccc(Cn3c(=O)sn(CCCCl)c3=O)cc1)=C\CC[C@@]1(C)O[C@@H]21
inactive: SR leukemia 66.5% | RPMI-8226 leukemia 44.9% | OVCAR-8 ovarian 79.9% | OVCAR-5 ovarian 82.2% | OVCAR-4 ovarian 74.9% | SK-OV-3 ovarian 97.4% | IGROV1 ovarian 58.6% | OVCAR-3 ovarian 37.4% | HS 578T breast 88.8% | NCI/ADR-RES ovarian 93.7%

C[C@@H]1CN(c2cnc(C(=O)Nc3cc(F)cc4cccnc34)cn2)C[C@H](C)N1
inactive: SR leukemia 28.6% | RPMI-8226 leukemia 26% | OVCAR-8 ovarian 61.1% | OVCAR-5 ovarian 83.9% | OVCAR-4 ovarian 12.7% | SK-OV-3 ovarian 86.2% | IGROV1 ovarian 78.9% | OVCAR-3 ovarian 39.5% | HS 578T breast 76.8% | NCI/ADR-RES ovarian 66%

Clc1ccc(Nc2nnc(CNc3ccccc3)c3ccccc23)cc1
inactive: OVCAR-8 ovarian 18.3% | OVCAR-5 ovarian 41.4% | OVCAR-4 ovarian 19.3% | SK-OV-3 ovarian 22% | IGROV1 ovarian 19.1% | HS 578T breast 26.6% | NCI/ADR-RES ovarian 18.8%
active: SR leukemia -9.19% | RPMI-8226 leukemia 3.35% | OVCAR-3 ovarian -1.64%

O=C(/C=C/c1cccc(Oc2ccccc2)c1)c1ccc(Nc2nc(Nc3ccc(F)cc3)nc(Nc3ccc(Cl)cc3)n2)cc1
inactive: RPMI-8226 leukemia 25.4% | OVCAR-8 ovarian 104% | OVCAR-5 ovarian 99.5% | OVCAR-4 ovarian 97.9% | SK-OV-3 ovarian 120% | IGROV1 ovarian 94% | OVCAR-3 ovarian 104% | HS 578T breast 109% | NCI/ADR-RES ovarian 96.8%
active: SR leukemia -14.9%

COc1cccc(CNc2c3ccccc3nc3ccccc23)c1OC
inactive: SR leukemia 17.5% | RPMI-8226 leukemia 17% | OVCAR-8 ovarian 39.2% | OVCAR-5 ovarian 43% | OVCAR-4 ovarian 36.6% | SK-OV-3 ovarian 66% | IGROV1 ovarian 23.2% | OVCAR-3 ovarian 65.1% | HS 578T breast 64.3% | NCI/ADR-RES ovarian 33.2%

C(=C(\C1=NCCN1)n1ccc2ccccc21)/c1ccccc1
inactive: SR leukemia 95.9% | RPMI-8226 leukemia 100% | OVCAR-8 ovarian 97% | OVCAR-5 ovarian 92.6% | OVCAR-4 ovarian 103% | SK-OV-3 ovarian 105% | IGROV1 ovarian 93.4% | OVCAR-3 ovarian 104% | HS 578T breast 88.6% | NCI/ADR-RES ovarian 97.6%

O=C(c1cccc(N2CCOCC2)n1)c1c[nH]c2ccccc12
inactive: SR leukemia 95.7% | RPMI-8226 leukemia 96.6% | OVCAR-8 ovarian 89.9% | OVCAR-5 ovarian 105% | OVCAR-4 ovarian 82.3% | SK-OV-3 ovarian 164% | IGROV1 ovarian 70% | OVCAR-3 ovarian 91% | HS 578T breast 89.2% | NCI/ADR-RES ovarian 97.2%

Cc1cn(C)cn1
inactive: SR leukemia 99.4% | RPMI-8226 leukemia 102% | OVCAR-8 ovarian 106% | OVCAR-5 ovarian 102% | OVCAR-4 ovarian 100% | SK-OV-3 ovarian 120% | IGROV1 ovarian 117% | OVCAR-3 ovarian 108% | HS 578T breast 138% | NCI/ADR-RES ovarian 109%

COc1ccc(-c2cc(C(=O)N3N=C(c4ccc(N)cc4)CC3c3ccc(Cl)cc3)c3cc(OC)ccc3n2)cc1 (stereo not given)
inactive: SR leukemia 20.9% | RPMI-8226 leukemia 20.9% | OVCAR-8 ovarian 56.4% | OVCAR-5 ovarian 76.1% | OVCAR-4 ovarian 53.9% | SK-OV-3 ovarian 89.7% | IGROV1 ovarian 39.6% | OVCAR-3 ovarian 42.7% | HS 578T breast 87.3% | NCI/ADR-RES ovarian 14.8%

CNC(=O)Nc1ccc(-c2ccc3ncnc(Nc4cccc(Cl)c4)c3c2)cc1
inactive: SR leukemia 27.6% | RPMI-8226 leukemia 55.1% | OVCAR-8 ovarian 54.6% | OVCAR-5 ovarian 55.1% | OVCAR-4 ovarian 69.7% | SK-OV-3 ovarian 19.3% | IGROV1 ovarian 12.3% | OVCAR-3 ovarian 39.6% | HS 578T breast 46.5% | NCI/ADR-RES ovarian 57.6%

O=C1CCC(C(=O)N/N=C/c2cc(F)ccc2F)N1 (stereo not given)
inactive: SR leukemia 109% | RPMI-8226 leukemia 103% | OVCAR-8 ovarian 101% | OVCAR-5 ovarian 106% | OVCAR-4 ovarian 97.6% | SK-OV-3 ovarian 108% | IGROV1 ovarian 102% | OVCAR-3 ovarian 102% | HS 578T breast 99.1% | NCI/ADR-RES ovarian 106%

C=C(c1ccc(C(=O)O)c(F)c1)c1cc2c(cc1C)C(C)(C)CCC2(C)C
inactive: SR leukemia 86.8% | RPMI-8226 leukemia 43.1% | OVCAR-8 ovarian 90.8% | OVCAR-5 ovarian 101% | OVCAR-4 ovarian 80.9% | SK-OV-3 ovarian 84.8% | IGROV1 ovarian 98% | OVCAR-3 ovarian 90.8% | HS 578T breast 59.6% | NCI/ADR-RES ovarian 79.5%

COc1cc(/C=C/c2cc(/C=C/c3ccc(O)c(OC)c3)n(C(=O)Nc3ccc(Cl)cc3)n2)ccc1O
inactive: OVCAR-5 ovarian 10.9% | OVCAR-4 ovarian 13.3% | NCI/ADR-RES ovarian 17.5%
active: SR leukemia 1.52% | RPMI-8226 leukemia 2.91% | OVCAR-8 ovarian -19.8% | SK-OV-3 ovarian -0.374% | IGROV1 ovarian 9.93% | OVCAR-3 ovarian -11% | HS 578T breast 8.23%

COc1cc(/C=C/C(=O)c2cccc(-n3cc(-c4ccc(Cl)cc4)[nH]c3=O)c2)ccc1O
inactive: SR leukemia 33% | OVCAR-8 ovarian 46.5% | OVCAR-5 ovarian 91.4% | OVCAR-4 ovarian 57% | SK-OV-3 ovarian 97.9% | HS 578T breast 76.5% | NCI/ADR-RES ovarian 35.4%
active: RPMI-8226 leukemia 5.06% | IGROV1 ovarian -10.6% | OVCAR-3 ovarian 3.36%

OC1CSSC1Cn1cnc2c(Nc3ccc(OCc4cccc(F)c4)c(Cl)c3)ncnc21 (stereo not given)
inactive: OVCAR-8 ovarian 37.4% | OVCAR-5 ovarian 41% | IGROV1 ovarian 41.4% | HS 578T breast 59.2%
active: SR leukemia -29.9% | RPMI-8226 leukemia -37.5% | OVCAR-4 ovarian 4.03% | SK-OV-3 ovarian -8.67% | OVCAR-3 ovarian -70.2% | NCI/ADR-RES ovarian 1.93%

C=C(C)[C@@H]1CC[C@]2(CO)CC[C@]3(C)[C@H](CC[C@@H]4[C@@](C)(CCCN)[C@H](C(=C)C)CC[C@]43C)[C@@H]12
active: SR leukemia -14% | RPMI-8226 leukemia -43.2% | OVCAR-8 ovarian -40.4% | OVCAR-5 ovarian -78.5% | OVCAR-4 ovarian -67.8% | SK-OV-3 ovarian -82.4% | IGROV1 ovarian -96.2% | OVCAR-3 ovarian -61.7% | HS 578T breast -52.3% | NCI/ADR-RES ovarian -80.4%

Cn1c(=O)c2[nH]c(SC/C(=N/O)c3ccc(Br)cc3)nc2n(C)c1=O
inactive: SR leukemia 60.4% | RPMI-8226 leukemia 59.4% | OVCAR-8 ovarian 26.5% | OVCAR-5 ovarian 54.8% | IGROV1 ovarian 20.1% | OVCAR-3 ovarian 11.8% | HS 578T breast 31.8% | NCI/ADR-RES ovarian 37.1%
active: OVCAR-4 ovarian 7.77% | SK-OV-3 ovarian -33.3%
